Reference: PubChem BioAssay AID1159580 (chemical genetic matrix, 2015)
Several values for one entry are separate records, joined by “and”; a condition that tells them apart may be missing. Equal values may be shown once. Screen size: about 5,500 compounds; about 2,000 (36%) were called active. Not shown: some 18% with an inconclusive outcome. Cut-off read from the data, not from the text of the source: active = normalized growth mostly below about 0.91 (no sharp cut-off); inconclusive = no clear call, values can overlap the other calls; inactive = mostly above about 0.92. This is one part of the list.

Assay: chemical genetic growth profiling, strain panel (AID 1159580);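 note: tested at 20 µM; growth read once vehicle control cultures reached saturation at 30 °C; 1 = growth at the plate median or of vehicle wells; lower values mean less growth of the strain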
Settings: S. cerevisiae deletion strains, growth OD

Measured: normalized growth

CC1CCCC(C)N1NC(=O)c1ccc(Cl)c(S(N)(=O)=O)c1 (stereo unspecified)
inactive: locus YAL013W, strain DEP1, active compounds read low 1 | locus YAL021C, strain ccr4, active compounds read low 1 | locus YAL026C, strain drs2, active compounds read low 1.03 | locus YAL030W, strain snc1, active compounds read low 0.989 | locus YBL061C, strain skt5, active compounds read low 1.02 | locus YBR009C, strain hhf1, active compounds read low 1.02 | locus YBR021W, strain FUR4, active compounds read low 1.09 | locus YBR023C, strain chs3, active compounds read low 1.01 | locus YBR171W, strain sec66, active compounds read low 1.03 | locus YBR229C, strain ROT2, active compounds read low 0.996 | locus YBR231C, strain swc5, active compounds read low 1.05 | locus YBR279W, strain paf1, active compounds read low 1 | locus YCL011C, strain gbp2, active compounds read low 0.932 | locus YCL016C, strain dcc1, active compounds read low 1.02 | locus YCL029C, strain bik1, active compounds read low 0.974 | locus YCL069W, strain vba3, active compounds read low 1 | locus YCR088W, strain abp1, active compounds read low 1.01 | locus YDL005C, strain med2, active compounds read low 1.01 | locus YDL035C, strain GPR1, active compounds read low 1.01 | locus YDL040C, strain nat1, active compounds read low 1.01 | locus YDL074C, strain BRE1, active compounds read low 0.991 | locus YDL101C, strain DUN1, active compounds read low 0.983 | locus YDL134C, strain PPH21, active compounds read low 1 | locus YDL185W, strain tfp1, active compounds read low 0.964 | locus YDL192W, strain arf1, active compounds read low 0.988 | locus YDR001C, strain nth1, active compounds read low 1.01 | locus YDR069C, strain doa4, active compounds read low 1.01 | locus YDR101C, strain arx1, active compounds read low 0.99 | locus YDR137W, strain rgp1, active compounds read low 1.01 | locus YDR150W, strain NUM1, active compounds read low 0.992 | locus YDR159W, strain sac3, active compounds read low 1.02 | locus YDR162C, strain NBP2, active compounds read low 0.997 | locus YDR195W, strain ref2 1 | locus YDR297W, strain sur2, active compounds read low 1.01 | locus YDR318W, strain mcm21, active compounds read low 1 | locus YDR334W, strain swr1, active compounds read low 1.02 | locus YDR335W, strain msn5, active compounds read low 1.02 | locus YDR388W, active compounds read low 0.998 | locus YDR392W, strain spt3, active compounds read low 1.03 | locus YDR502C, strain sam2, active compounds read low 0.993 | locus YEL003W, strain gim4, active compounds read low 1.02 | locus YEL037C, strain rad23, active compounds read low 1.02 | locus YEL061C, strain CIN8 (second series), active compounds read low 1.01 | locus YEL061C, strain CIN8, active compounds read low 1 | locus YER015W, strain faa2, active compounds read low 1.02 | locus YER016W, strain bim1, active compounds read low 1.02 | locus YER110C, active compounds read low 0.983 | locus YER111C, strain swi4, active compounds read low 1.01 | locus YER155C, strain BEM2 (second series), active compounds read low 1.04 | locus YER155C, strain BEM2, active compounds read low 1 | locus YER167W, strain BCK2, active compounds read low 0.997 | locus YFR010W, strain ubp6, active compounds read low 1.03 | locus YGL078C, strain dbp3, active compounds read low 0.997 | locus YGL086W, strain mad1, active compounds read low 1 | locus YGL167C, strain pmr1, active compounds read low 1.01 | locus YGL173C, strain kem1, active compounds read low 1.03 | locus YGL227W, strain vid30, active compounds read low 1.02 | locus YGL240W, strain doc1, active compounds read low 1.01 | locus YGL248W, strain PDE1, active compounds read low 1 | locus YGL253W, strain hxk2, active compounds read low 1.02 | locus YGR078C, strain PAC10, active compounds read low 0.983 | locus YGR135W, strain pre9, active compounds read low 0.993 | locus YGR229C, strain SMI1, active compounds read low 0.991 | locus YGR252W, strain gcn5, active compounds read low 1.2 | locus YHR013C, strain ard1, active compounds read low 1.01 | locus YHR027C, strain rpn1, active compounds read low 1.01 | locus YHR030C, strain SLT2, active compounds read low 0.998 and 0.962 | locus YHR079C, strain IRE1 (second series), active compounds read low 0.985 | locus YHR079C, strain IRE1, active compounds read low 0.949 | locus YHR094C, strain hxt1, active compounds read low 0.986 | locus YHR129C, strain ARP1, active compounds read low 0.984 | locus YHR142W, strain chs7, active compounds read low 1.01 | locus YHR200W, strain rpn10, active compounds read low 1 | locus YIL066C, strain RNR3, active compounds read low 0.995 | locus YIL073C, strain SPO22, active compounds read low 0.874 | locus YIL125W, strain kgd1, active compounds read low 0.956 | locus YIR030C, strain dcg1, active compounds read low 0.998 | locus YJL092W, strain hpr5, active compounds read low 1.02 | locus YJL095W, strain BCK1 (second series), active compounds read low 1.01 | locus YJL095W, strain BCK1, active compounds read low 0.972 and 0.992 | locus YJL115W, strain asf1, active compounds read low 1.01 | locus YJL129C, strain trk1, active compounds read low 1.03 | locus YJL134W, strain LCB3, active compounds read low 0.993 | locus YJL154C, strain vps35, active compounds read low 1.02 | locus YJL164C, strain tpk1, active compounds read low 1 | locus YJL166W, strain qcr8, active compounds read low 0.989 | locus YJL168C, strain set2, active compounds read low 0.993 | locus YJL187C, strain SWE1 (second series), active compounds read low 0.966 | locus YJR043C, strain POL32, active compounds read low 0.982 | locus YJR066W, strain TOR1, active compounds read low 0.962 | locus YJR075W, strain HOC1, active compounds read low 0.985
